Compounds with a hit are over-represented: about 0.9% of the library has one in this group of screens.
PPARg SRC-3 ag: PPARgamma-driven SRC-3 recruitment agonism. biochemical PPARgamma/SRC-3 coactivator recruitment assay. activation, % at 8 µM. 200,000 tested, 0.26% active; in the data active means activation above about 23%
Target sequence (P37231 whole entry, looked up): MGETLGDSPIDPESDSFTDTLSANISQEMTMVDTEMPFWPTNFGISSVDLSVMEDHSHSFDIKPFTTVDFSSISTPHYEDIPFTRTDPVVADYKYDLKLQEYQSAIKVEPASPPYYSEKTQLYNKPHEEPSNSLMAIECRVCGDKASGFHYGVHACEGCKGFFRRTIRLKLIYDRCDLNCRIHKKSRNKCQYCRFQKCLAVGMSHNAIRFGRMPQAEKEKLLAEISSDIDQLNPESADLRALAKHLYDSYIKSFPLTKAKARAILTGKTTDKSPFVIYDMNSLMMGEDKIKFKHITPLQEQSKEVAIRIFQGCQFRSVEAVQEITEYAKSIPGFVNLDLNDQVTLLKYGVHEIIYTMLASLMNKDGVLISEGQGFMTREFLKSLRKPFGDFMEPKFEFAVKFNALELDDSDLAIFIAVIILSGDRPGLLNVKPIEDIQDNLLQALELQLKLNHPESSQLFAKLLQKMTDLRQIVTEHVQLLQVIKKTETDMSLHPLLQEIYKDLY
PPARg SRC2 recr: promotes SRC-2 coactivator recruitment by human PPARgamma | P37231 | PPARgamma LBD-SRC-2 recruitment, biochemical | activation, % at 8 µM | 200,000 tested, 0.34% active; in the data active means activation above about 22%
SRC2 TRFRET art: flags TR-FRET format artefacts in PPARgamma SRC-2 recruitment agonist screen; TR-FRET ratio at 8 µM; 200,000 tested, 0.4% active; TR-FRET artefact counter-screen; active compounds read high
SRC3 TRFRET art: TR-FRET artefact, counter-screen to PPARgamma/SRC-3 agonist assay; TR-FRET ratio at 8 µM; PPARgamma/SRC-3 format; active compounds read high; 99,000 tested, 0.39% active; AID 1048
SRC1 TRFRET art: TR-FRET artefact, counter-screen to PPARgamma/SRC-1 agonist assay | TR-FRET detection artefact counter-screen, emission ratio; active compounds read high | TR-FRET ratio at 8 µM | 99,000 tested, 0.34% active; in the data active means TR-FRET ratio above about 2300
PPARg SRC1 recr: agonists of human PPARgamma SRC-1 coactivator recruitment. 200,000 tested, 0.41% active. AID 631. PPARgamma-SRC-1 coactivator recruitment biochemical assay. activation, % at 8 µM. P37231; in the data active means activation above about 19%
A number is an active result; n = inactive; x = no result shown; + = active, no number. Unless noted, no stated cut-off is given here; in the data, active means TR-FRET ratio above about 2000; inactive means the rest.

SMILES | PPARg SRC-3 ag | PPARg SRC2 recr | SRC2 TRFRET art | SRC3 TRFRET art | SRC1 TRFRET art | PPARg SRC1 recr
O=c1c2cccnc2[nH]c(=S)n1Cc1ccccc1 | n | n | n | n | n | n
O=C(CSc1ncnc2ccccc12)Nc1cc(S(=O)(=O)N2CCCCC2)ccc1Cl | n | n | 2930 | 2968 | n | n
Clc1ccc(-c2cn3cc(Br)ccc3n2)cc1Cl | n | n | 2032 | n | n | n
Cc1cccc(NC(=O)c2sc3nc(-c4ccc(F)cc4)cn3c2C)n1 | n | n | n | x | x | 36
CCOC(=O)Cn1c(=NC(=O)c2sc3ccccc3c2Cl)sc2cc(S(N)(=O)=O)ccc21 | + | n | n | 5980 | n | n
CN(CP(=O)(O)CN(C)S(C)(=O)=O)S(C)(=O)=O | n | n | n | x | x | 21
CN(C)S(=O)(=O)c1cccc(NC(=O)COC(=O)c2cc(-c3cccc(Br)c3)nc3ccccc23)c1 | 26 | n | 2575 | 3725 | 2585 | n
Cc1ccc(OCC(=O)NNC(=O)C(=O)NC(C)(C)C)cc1 | n | n | n | n | 2454 | 20.9
CCC(C)(C(=O)NC1CCCCC1)N(CC1CCCO1)C(=O)Cc1cccs1 (stereo unspecified) | n | n | n | n | n | n
c1csc(-c2cnc3ccccc3n2)c1 | n | n | n | n | n | n
Cn1c(=O)c2[nH]c(-c3ccccc3)c(O)c2n(C)c1=O | n | n | n | n | 2338 | n
COc1cc(-c2nnc(SCC(=O)N3c4ccccc4Sc4ccccc43)o2)cc(OC)c1OC | n | n | n | x | x | n
O=C(COc1cccc(Cl)c1)Nc1nc(-c2ccc(S(=O)(=O)N3CCOCC3)cc2)cs1 | n | n | 2278 | x | x | n
Cn1c(SC2CCCCC2=O)nnc1-c1ccccc1F (stereo unspecified) | n | n | n | n | n | n
N#Cc1c(-c2ccco2)nc(SCC(=O)Nc2ccc(S(N)(=O)=O)cc2)[nH]c1=O | n | n | n | x | x | n
CN(Cc1cccs1)C(=O)Cn1cnc2ccccc2c1=O | n | n | n | n | n | n
c1ccc(-n2ncc3c(NCc4cccs4)ncnc32)cc1 | n | n | n | 2147 | n | n
CN1/C(=C\C(=O)CSc2nnc(NCc3ccccc3)s2)C(C)(C)c2ccccc21 | n | n | n | 2062 | n | n
Cn1nnc2cc(C(=O)Nc3ccc4ccccc4c3)ccc21 | n | n | n | n | n | n
COCCNC(=S)Nc1cc(OC)c(OC)cc1C#N | n | n | n | n | n | n
Cc1cccn2cc(-c3c[nH]c4ccccc34)nc12 | n | n | n | n | n | n
CCS(=O)(=O)Nc1ccc(-c2nnc(SCC(=O)c3cccc(OC)c3)o2)cc1 | n | n | n | x | x | n
COc1ccc(C(=O)CSc2nnc(-c3ccc(S(=O)(=O)N4CCOCC4)cc3)o2)cc1 | n | n | n | x | x | 25
COc1cc2oc(=O)cc(C)c2c(OC)c1OC | n | n | n | n | n | n
Cc1cc2nc(CSc3ccccc3)cc(=O)n2[nH]1 | n | n | n | n | n | n
SMILES | PPARg SRC-3 ag | PPARg SRC2 recr | SRC2 TRFRET art | SRC3 TRFRET art | SRC1 TRFRET art | PPARg SRC1 recr
COC(=O)Cn1c(=NC(=O)c2sc3ccccc3c2Cl)sc2cc(S(N)(=O)=O)ccc21 | n | n | 1991 | 2165 | n | n
CSc1ncccc1C(=O)Nc1nc2ccc(Oc3ccccc3)cc2s1 | n | n | n | n | n | n
CCOC(=O)c1c(NC(=S)Nc2ccc(OC)cc2)sc2c1CCC2 | n | n | n | n | n | n
CCOC(=O)c1sc2nc(C(C)C)c3c(c2c1N)CCC3 | n | n | n | n | n | n
Cc1cc(C)n(C(=O)/C(C#N)=N/Nc2cc(Cl)cc(Cl)c2)n1 | n | n | n | n | n | n
CC(=O)c1ccc(N2CCN(C(=O)C3CCCN(S(=O)(=O)c4c(C)[nH]c(=O)[nH]c4=O)C3)CC2)cc1 (stereo unspecified) | n | n | n | n | n | n
Cc1sc(NC(=O)Cc2ccc3c(c2)OCO3)nc1-c1ccc2c(c1)CCN2C(=O)c1ccccc1F | n | n | n | n | n | n
Cc1cc([N+](=O)[O-])ccc1N=Nc1c(N)[nH]n(-c2ccccc2)c1=O | n | n | n | n | 2323 | n
Clc1ccc2nc(-c3ccc4c(c3)OCO4)cn2c1 | n | n | n | n | n | n
Cn1c(O)c(N=NC(=O)Cn2c(C(F)(F)F)nc3ccccc32)c2ccccc21 | n | n | n | n | n | n
COc1ccc(C2CC(=O)c3c([nH]c(C(=O)OC(C)C)c3C)C2)cc1OC (stereo unspecified) | 32 | n | n | 3447 | n | n
Cc1cc(C)c2nc(SCC(=O)N3CC(=O)Nc4ccccc43)c(C#N)cc2c1 | n | n | 3300 | x | x | n
NC(N)=Nc1nc(CSCC/C(N)=N/S(N)(=O)=O)cs1 | n | n | n | n | n | 21.6
CC1CN(CC(=O)Nc2cc(S(=O)(=O)N3CCCC3)ccc2Cl)CC(C)O1 (stereo unspecified) | n | n | 2051 | n | n | n
CCN(CC)c1ccc2cc(-c3nc4ccccc4[nH]3)c(=O)oc2c1 | n | n | n | x | x | 26
Cc1cc(C2C(C#N)=C(N)Oc3n[nH]c(C)c32)c(C)s1 (stereo unspecified) | n | n | n | x | x | n
CC(=O)c1cccc(CN2CCCC(CCC(=O)NCc3ccccc3F)C2)c1 (stereo unspecified) | n | n | n | n | n | n
Cc1c(C(=O)OCC(=O)c2ccc3c(c2)OCCO3)oc2ccccc12 | n | n | 2066 | x | x | n
Cc1cccc(NC(=O)CNC(=O)COc2ccc(C(=O)c3ccc(F)cc3)cc2)c1C | n | n | n | n | n | n
COc1ccc(OC)c(CN2CCN(Cc3cccc4ccccc34)CC2)c1 | n | n | n | n | n | n
Cc1ccc(NC(=O)CSc2ncnc3ccccc23)cc1S(=O)(=O)N1CCCCCC1 | n | n | n | 2506 | n | n
CC(C)(C)c1ccc(C(=O)N2CCN(CCNC(=O)C(=O)NCc3ccccc3)CC2)cc1 | n | n | n | n | n | n
COc1ccnc(Oc2ccccc2)c1C(N)=O | n | n | n | n | n | n
COC(=O)c1sc(NC(=S)NC(=O)c2ccccc2F)nc1C | n | n | 2016 | n | 2321 | n
COc1ccc(C2=NN(C(=S)Nc3ccccc3)C(c3ccccc3)C2)cc1 (stereo unspecified) | n | n | n | n | n | n
SMILES | PPARg SRC-3 ag | PPARg SRC2 recr | SRC2 TRFRET art | SRC3 TRFRET art | SRC1 TRFRET art | PPARg SRC1 recr
COc1ccccc1C(=O)C1CCCN(C(=O)CSc2ccccn2)C1 (stereo unspecified) | n | 24 | n | n | n | n
CC(C)NC(=O)CSc1nnc(-c2ccc(F)cc2)c2ccccc12 | n | n | n | n | n | n
O=C(Cc1ccccc1)Nc1ccc2c(c1)CCC2 | n | n | n | n | n | n
Cc1ccc2oc(-c3ccc(NC(=O)c4ccncc4)cc3O)nc2c1 | n | n | n | n | n | n
Cc1ccc(C)c(N2CCN(C(=O)CCCn3c(=S)[nH]c4cc5c(cc4c3=O)OCO5)CC2)c1 | n | n | 2000 | x | x | n
COc1ccc(-c2cc(C(F)F)n3ncc(C(=O)N4CCCc5ccccc54)c3n2)cc1 | 26 | n | n | n | n | n
O=C(Oc1cccc([N+](=O)[O-])c1)N1CCCCC1 | n | n | n | n | n | n
N/C(=N\OC(=O)COc1ccc2ccccc2c1Br)c1cccnc1 | n | n | n | n | 2331 | n

High-throughput results as filed in PubChem BioAssay.
